# In PubChem BioAssay (EPA / NIEHS):
# Active and inactive are the calls of the source. Rule for the calls: active = hit-call score of the fitted dose curve at least 0.9, where 1 is the maximum; inactive = score below 0.9.
# Assays:
# [1] = ATG_E_Box_CIS: Attagene CIS-FACTORIAL HepG2 Assay for human Enhancer Box (E-box) (AID 2282936); settings: HepG2 E-box cis-reporter transcription, actives raise or lower the signal
# Outline: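 Transiently transfected HepG2, endogenous TF-driven reporters, 24 h dosing. Readout: RT-PCR plus capillary electrophoresis of fluorescent reporter fragments. Gain or loss of signal fitted bidirectionally against DMSO baseline.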
# [2] = ATG_M_61_CIS: Attagene CIS-FACTORIAL HepG2 Assay for M61 Transcription Factor (Internal Marker) (AID 2282937); settings: HepG2 Attagene CIS-FACTORIAL M61 internal marker reporter; actives raise or lower the signal
# Outline: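 HepG2 cells transiently transfected with cis-element-driven multiple reporter transcription units, dosed for 24 h. Reporter mRNA measured by RT-PCR, 6-FAM primer-extension labelling, HpaI digestion and capillary electrophoresis; bidirectional fit versus DMSO baseline.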
# [3] = ATG_EGR_CIS: Attagene CIS-FACTORIAL HepG2 Assay for human Early Growth Response 1 (EGR1) (AID 2282938); settings: HepG2 Attagene CIS-FACTORIAL EGR reporter mRNA; actives raise or lower the signal
# Outline: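 HepG2 cells transiently transfected with cis-promoter-driven multiplexed reporter transcription units; reporter mRNA measured 24 h after compound dosing by RT-PCR, 6-FAM primer extension, HpaI digestion and capillary electrophoresis. Bidirectional fit versus DMSO baseline.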
# [4] = ATG_M_19_CIS: Attagene CIS-FACTORIAL HepG2 Assay for M19 Transcription Factor (Internal Marker) (AID 2282939); settings: HepG2 Attagene CIS-FACTORIAL M19 internal marker reporter; actives raise or lower the signal
# Outline: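 Transfect HepG2 with MRTU reporter library → dose chemical, 24 h → isolate total RNA, reverse-transcribe with oligo(dT) → PCR, 6-FAM label, HpaI cut (2 h, 37 C) → capillary electrophoresis. Bidirectional fit vs DMSO.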
# [5] = ATG_ERE_CIS: Attagene CIS-FACTORIAL HepG2 Assay for Estrogen Response Element (ERE) (AID 2282940); settings: HepG2 ERE cis-reporter, Attagene RNA transcript; actives raise or lower the signal
# Outline: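 Transient MRTU transfection of human HepG2; cis-element promoters; 24 h dosing; total RNA → RT (oligo dT) → PCR → 6-FAM primer extension → HpaI digest → CE fluorescence. Bidirectional fit, DMSO baseline.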
# [6] = ATG_Ets_CIS: Attagene CIS-FACTORIAL HepG2 Assay for human Erythroblast Transformation Specific (ETS) (AID 2282941); settings: HepG2 ETS cis-reporter transcription, actives raise or lower the signal
# Outline: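 Multiplexed reporter transcript profiling: HepG2, 24 h treatment, total RNA to cDNA, PCR, 6-FAM labelling, HpaI cut, capillary electrophoresis. Gain- or loss-of-signal fitted against DMSO.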
# [7] = molecular target: Hepatocyte nuclear factor 3-beta (Homo sapiens) (UniProt Q9Y261); assay: ATG_FoxA2_CIS: Attagene CIS-FACTORIAL HepG2 Assay for human Forkhead box A2 (FOXA2) (AID 2282942); settings: HepG2 cis-reporter transcription factor activity, 24 h; actives raise or lower the signal
# Outline: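 HepG2 cells transiently transfected with multiple cis-regulated reporter transcription units, dosed for 24 h. Reporter mRNA measured by RT-PCR, 6-FAM labelling, HpaI digestion and capillary electrophoresis; bidirectional fitting against DMSO baseline.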
# [8] = ATG_FoxO_CIS: Attagene CIS-FACTORIAL HepG2 Assay for human Forkhead box O (FoxO) (AID 2282943); settings: HepG2 Attagene cis-reporter, FoxO element, mRNA; actives raise or lower the signal
# Outline: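 Transfected HepG2 reporter cells exposed to test chemical for 24 h; reporter RNA measured by reverse transcription, PCR and fluorescent capillary electrophoresis; curves fitted for increases and decreases against DMSO.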
# [9] = ATG_GATA_CIS: Attagene CIS-FACTORIAL HepG2 Assay for human GATA Binding Protein (AID 2282944); settings: HepG2 GATA cis-element reporter, Attagene multiplex mRNA; actives raise or lower the signal
# Outline: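 Transient MRTU transfection, HepG2, 24 h compound exposure. Total RNA → oligo(dT) RT → PCR → 6-FAM primer extension → HpaI cut → CE. Bidirectional fit vs DMSO.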
# [10] = ATG_GLI_CIS: Attagene CIS-FACTORIAL HepG2 Assay for human Zinc Finger Protein GLI1 (AID 2282945); settings: HepG2, Attagene cis-factorial reporter mRNA, GLI element; actives raise or lower the signal
# Outline: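 Transiently transfected HepG2 cells report endogenous transcription factor activity via cis-element-driven reporter units. After 24 h compound exposure, reporter mRNA was measured by RT-PCR with capillary electrophoresis; bidirectional fitting against DMSO baseline.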
# Chain of Hepatocyte nuclear factor 3-beta (Homo sapiens) (Q9Y261 whole entry, looked up): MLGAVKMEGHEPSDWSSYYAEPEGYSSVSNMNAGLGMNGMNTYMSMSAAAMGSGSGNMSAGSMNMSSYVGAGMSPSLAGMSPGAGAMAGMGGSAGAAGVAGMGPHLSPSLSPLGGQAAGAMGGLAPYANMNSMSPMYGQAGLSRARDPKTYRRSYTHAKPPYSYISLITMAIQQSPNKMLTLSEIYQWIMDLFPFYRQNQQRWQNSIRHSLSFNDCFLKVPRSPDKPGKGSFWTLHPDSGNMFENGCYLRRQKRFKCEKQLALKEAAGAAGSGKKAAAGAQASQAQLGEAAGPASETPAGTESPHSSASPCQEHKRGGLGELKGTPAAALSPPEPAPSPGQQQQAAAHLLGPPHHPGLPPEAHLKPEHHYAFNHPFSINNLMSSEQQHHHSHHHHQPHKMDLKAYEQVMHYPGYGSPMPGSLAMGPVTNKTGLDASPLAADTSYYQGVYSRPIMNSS
SMILES,outcome [1],outcome [2],outcome [3],outcome [4],outcome [5],outcome [6],outcome [7],outcome [8],outcome [9],outcome [10],AC50 [5],AC50 [6],AC50 [1],AC50 [8],AC50 [3]
Cn1[nH]nnc1=S,inactive,inactive,inactive,inactive,inactive,inactive,inactive,inactive,inactive,inactive,–,–,–,–,–
CCOP(=S)(NC(C)C)Oc1ccccc1C(=O)OC(C)C (stereo not given),inactive,inactive,inactive,inactive,–,inactive,inactive,inactive,inactive,inactive,11.3 µM (active),–,–,–,–
O=c1[nH]c2ccccc2c(=O)o1,inactive,inactive,inactive,inactive,inactive,inactive,inactive,inactive,inactive,inactive,–,–,–,–,–
CCOP(=S)(Oc1ccc([N+](=O)[O-])cc1)c1ccccc1 (stereo not given),inactive,inactive,inactive,inactive,–,inactive,inactive,inactive,inactive,inactive,3.35 µM (active),–,–,–,–
CC(Cc1ccc(OCC(=O)O)cc1)NCC(O)c1csc(C(F)(F)F)n1 (stereo not given),inactive,inactive,inactive,inactive,inactive,inactive,inactive,inactive,inactive,inactive,–,–,–,–,–
CN(C)C(=O)Cl,inactive,inactive,inactive,inactive,inactive,inactive,inactive,inactive,inactive,inactive,–,–,–,–,–
CCOc1ccc(C(C)(C)COCc2cccc(Oc3ccccc3)c2)cc1,inactive,inactive,inactive,inactive,inactive,inactive,inactive,inactive,inactive,inactive,–,–,–,–,–
N#Cc1cc([N+](=O)[O-])ccc1N,inactive,inactive,inactive,inactive,inactive,inactive,inactive,inactive,inactive,inactive,–,–,–,–,–
CCC1(c2ccccc2)C(=O)N=C(O)NC1=O (stereo not given),inactive,inactive,inactive,inactive,inactive,inactive,inactive,inactive,inactive,inactive,–,–,–,–,–
O=S(=O)(c1ccc(O)cc1)c1ccc(O)cc1,inactive,inactive,inactive,inactive,–,inactive,inactive,inactive,inactive,inactive,1.7 µM (active),–,–,–,–
O=NN1CCCC1,inactive,inactive,inactive,inactive,inactive,inactive,inactive,inactive,inactive,inactive,–,–,–,–,–
CCCCC(CC)COC(=O)c1c(Br)c(Br)c(Br)c(Br)c1C(=O)OCC(CC)CCCC (stereo not given),inactive,inactive,inactive,inactive,inactive,inactive,inactive,inactive,inactive,inactive,–,–,–,–,–
CC(C)(C)c1ccc(O)cc1,inactive,inactive,inactive,inactive,–,inactive,inactive,inactive,inactive,inactive,3.14 µM (active),–,–,–,–
NNC(N)=S,inactive,inactive,inactive,inactive,inactive,inactive,inactive,inactive,inactive,inactive,–,–,–,–,–
N#Cc1c(-c2ccc(Cl)cc2)[nH]c(C(F)(F)F)c1Br,inactive,inactive,inactive,inactive,inactive,–,inactive,inactive,inactive,inactive,–,19.8 µM (active),–,–,–
ClC(Cl)=C(c1ccc(Cl)cc1)c1ccccc1Cl,–,inactive,inactive,inactive,–,–,inactive,–,inactive,inactive,4.18 µM (active),174 µM (active),63.6 µM (active),160 µM (active),–
OCC(F)(F)OC(F)(F)C(F)(F)OC(F)(F)C(F)(F)OC(F)(F)CO,inactive,inactive,inactive,inactive,–,inactive,inactive,inactive,inactive,inactive,0.506 µM (active),–,–,–,–
CCCCc1ccccc1,inactive,inactive,inactive,inactive,inactive,inactive,inactive,inactive,inactive,inactive,–,–,–,–,–
Nc1cc2c3c(c1)C(c1ccccc1)=N[C@@H](NC(=O)c1cccnc1)C(=O)N3CC2,inactive,inactive,inactive,inactive,inactive,inactive,inactive,inactive,inactive,inactive,–,–,–,–,–
C=C(C)C(=O)OCC1CO1 (stereo not given),inactive,inactive,inactive,inactive,inactive,inactive,inactive,inactive,inactive,inactive,–,–,–,–,–
[N-]=[N+]=[N-],inactive,inactive,inactive,inactive,inactive,inactive,inactive,inactive,inactive,inactive,–,–,–,–,–
CCOS(=O)(=O)OCC,inactive,inactive,inactive,inactive,inactive,inactive,inactive,inactive,inactive,inactive,–,–,–,–,–
O=[N+]([O-])c1ccccc1,inactive,inactive,inactive,inactive,–,inactive,inactive,inactive,inactive,inactive,52.7 µM (active),–,–,–,–
CCOP(=S)(OCC)SCn1nnc2ccccc2c1=O,inactive,inactive,–,inactive,–,inactive,inactive,inactive,inactive,inactive,7.39 µM (active),–,–,–,9.67 µM (active)
O=S(=O)(F)C(F)(F)C(F)(F)C(F)(F)C(F)(F)C(F)(F)C(F)(F)C(F)(F)C(F)(F)F,inactive,inactive,inactive,inactive,inactive,inactive,inactive,inactive,inactive,inactive,–,–,–,–,–
